From PubChem
An excerpt weighted towards active compounds, which were near 10% of everything screened.
ALDH1A1 block: blocks purified human ALDH1A1 activity. P00352. Purified ALDH1A1, NADH fluorescence, propionaldehyde substrate. 220,000 tested, 7.3% active. Potency, µM (series often up to 75.3 µM), inactives show top-dose activity, negative = inhibition, hits mostly inhibitors;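 also: potency is read from the fitted curve at half-maximal effect; plate controls were no enzyme wells and a reference inhibitor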
PNC assembly inh: blocks assembly of the perinucleolar compartment | PC3M PTB-GFP, PNC prevalence imaging, 16 h; hits give low values | activity change (PNC), negative = inhibition, % at 10 µM | 140,000 tested, 3.1% active | AID 2417;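 active = readout at or below -70, meaning at least 70% loss of cells showing the perinucleolar compartment, a nuclear body marking cancer cells; inconclusive = readout between -30 and a set limit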;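 also: plate controls were DMSO wells for no effect and camptothecin positive control wells for full effect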
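PC3M cells stably expressing PTB-GFP, 750–1000 cells/well, treated 16 h at 37 °C with compound (23 nl of library stock), in duplicate. After paraformaldehyde fixation and Hoechst stain, imaged at 20x; PNC prevalence scored by image analysis.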
LMNA splice mod: changes lamin A minigene splicing in HeLa cells; HeLa LMNA splicing GFP/RFP minigene ratio, 48 h; Potency, µM (top dose mostly 46.1 µM), for the others: top-dose ratio change, negative = inhibition, hits mostly inhibitors; 200,000 tested, 0.01% active; AID 1487; active = well fitted inhibition curve with a large enough effect in the signal ratio, with a control signal flat, not every such curve was filed as active; inconclusive = small, poorly fitted or top-dose-only effect, or effect the other way, or a change in a side signal; the % refers to the signal ratio; also: potency is read from the fitted curve at half-maximal effect
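S3 HeLa cells stably expressing lamin A-EGFP splicing minigene plus DsRed2, 600 cells/well, 48 h compound exposure at 37C. Laser-scanning cytometry; analysed as GFP (500-530 nm)/RFP (575-640 nm) total intensity ratio; 0.5% DMSO vehicle.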
HPGD block: inhibitors of human 15-hydroxyprostaglandin dehydrogenase (HPGD); Potency, µM, without a hit: at the top dose activity change, negative = inhibition, most hits filed as inhibitors; purified HPGD, NADH fluorescence kinetic, PGE2 substrate; 150,000 tested, 4.3% active; P15428; also: potency is read from the fitted curve at half-maximal effect
Target sequence (P15428 whole entry, looked up): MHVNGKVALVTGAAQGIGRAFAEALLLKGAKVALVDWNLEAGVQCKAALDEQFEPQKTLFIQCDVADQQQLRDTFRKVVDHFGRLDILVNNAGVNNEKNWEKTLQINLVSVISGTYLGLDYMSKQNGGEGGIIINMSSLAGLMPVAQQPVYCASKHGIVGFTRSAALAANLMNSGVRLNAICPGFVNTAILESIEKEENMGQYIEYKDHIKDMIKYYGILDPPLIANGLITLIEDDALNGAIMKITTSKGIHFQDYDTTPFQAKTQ
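NADH formation kinetics: reaction with 30 uM PGE2 and 1 mM NAD+ (final), 20 nM enzyme, Tris-HCl pH 8 with Tween 20, after 15 min compound preincubation at room temperature. Fluorescence change, last versus first of five reads.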
12-hLO inh: inhibitors of human 12-lipoxygenase (ALOX12). purified 12-hLO, xylenol orange hydroperoxide absorbance. Potency, µM (doses to about 57.1 µM), for the others: top-dose activity change, negative = inhibition, hits mostly inhibitors. 150,000 tested, 0.12% active; active = well fitted inhibition curve with a large enough effect; inconclusive = small, poorly fitted or top-dose-only effect; also: potency is read from the fitted curve at half-maximal effect; nearly all actives have a fitted effect of over 55% in size
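Hydroperoxide formation by human 12-lipoxygenase from 40 uM arachidonic acid was followed colorimetrically via ferric-xylenol orange complex, using the 573/405 nm absorbance ratio. Enzyme concentration was 150 nM, with 30 min reaction at room temperature.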
The depositor's hits bear a star; ? = inconclusive; / = no result shown; [ ] = remark or other dose. Unless noted, calls follow the shape of the dose curve; as a rule, active = well fitted inhibition curve with a large enough effect (not every such curve was filed as active); inconclusive = small, poorly fitted or top-dose-only effect, or another doubt; inactive = no such curve, though single readings can be large or run the other way. Unless noted, % is scaled to controls: 0 for no effect and ±100 for the full control effect.

SMILES | ALDH1A1 block | PNC assembly inh | LMNA splice mod | HPGD block | 12-hLO inh
COC(=O)CC1C(=O)NCCN1C(=S)NC(=O)C(c1ccccc1)c1ccccc1 (stereo unspecified) | -8% | 15 | -9% | -2% | -4%
CSC1=C(C#N)C(c2sccc2C)CC(=O)N1 (stereo unspecified) | 10µM* | / | -4%[46 µM] | / | /
OC1(c2ccc(F)cc2)CN(c2ccccc2)C2=[N+]1CCS2 (stereo unspecified) | -2% | -25 | -12% | -8% | -6%
Cc1noc(C)c1C(=O)N1CCC2(CC1)CCN(C(c1ccccc1)c1ccccc1)CC2 | ? | / | / | -26% | 2%
COC(=O)NC(CCc1ccccc1)C(C(C)=O)C(=O)OC (stereo unspecified) | 7% | / | / | -4% | 3%
Cc1ccc(OCCn2cc(C(=S)N3CCCC3)c3ccccc32)cc1C | ? | -106* | ? | -10% | ?
O=C(NCC1CCN(S(=O)(=O)c2ccccc2)CC1)Nc1ccc(F)cc1 | ? | / | 4%[46 µM] | / | /
O=C(O)c1cccc(CSc2nnc(-c3ccco3)o2)c1 | 5% | 54 | 15% | -13% | 4%
Cc1onc(-c2c(F)cccc2Cl)c1C(=O)N[C@H]1C(=O)N2[C@H]1SC(C)(C)[C@H]2C(=O)O | -4%[20.9 µM] | / | -10% | -18% | -3%[25.6 µM]
CCn1cc(C(=O)NCc2ccco2)c(=O)c2cc(S(=O)(=O)N3CCc4ccccc4C3)ccc21 | 20µM* | 18 | -6% | -30% | -8%
Cc1cc(C)c2c(-c3ccc(-c4ccc(C(F)(F)F)cc4)cc3)cc(=O)oc2c1 | -6% | / | / | -8% | -3%[0.00818 µM]
Cc1cccc(-n2c(-c3ccoc3C)n[nH]c2=S)c1 | -3% | 20 | 3% | 25µM* | -5%
CCn1c(SCC(=O)Nc2ccc(C(=O)OC)cc2)nnc1-c1cccs1 | 6% | ? | 12% | -10% | -4%
Cc1ccc(-n2[nH]c(C)c(C=Nc3ccc(S(=O)(=O)Nc4nc(C)cc(C)n4)cc3)c2=O)c(C)c1 | -18% | ? | -11% | 22µM* | 0%
CCCCC(=O)/C=C/n1c(=S)oc2ccccc21 | 11µM* | -116* | ? | ? | 2%
COc1ccc(CCN(Cc2ccccn2)C(=S)Nc2ccccc2C)cc1OC | 20µM* | / | -2%[46 µM] | / | /
CCCCOc1cccc(C(=O)NC(=S)Nc2cccnc2)c1 | 25µM* | -10 | -9% | -12% | -8%
N#Cc1cccc(C(c2nnnn2C2CCCC2)N2CCC(Cc3ccccc3)CC2)c1 (stereo unspecified) | 4% | -100* | -11% | -13% | 3%
CCCCCC(O)/C=C/C=O (stereo unspecified) | -6% | / | / | -7% | -1%
Cc1ccc(OCC(=O)N(Cc2ccco2)c2ccccn2)cc1 | / | / | 6%[46 µM] | / | /
CCN(CCCNC(=O)c1ccc(Sc2ccc(Cl)cc2)c(NC(C)=O)c1)c1ccccc1 | / | / | -24%[46 µM] | / | /
Cc1cnc(C(=O)Nc2ccc(N3CCOCC3)cc2)cn1 | ? | -100* | -3% | -9% | 0%
COc1ccc(Br)c(C(=O)NCCC(C)C)c1 | 6% | -14 | 1% | 13µM* | 0%
CC(C)C(=O)Nc1ccc(NC(=O)c2ccco2)cn1 | 28µM* | 13 | 3% | / | 3%
COc1cc2c(cc1OC)C(c1ccccc1O)N(C1CC(=O)N(c3ccccc3)C1=O)CC2 (stereo unspecified) | 13µM* | ? | -6% | -13% | -7%
SMILES | ALDH1A1 block | PNC assembly inh | LMNA splice mod | HPGD block | 12-hLO inh
Cc1cccc(C(=O)NC(=S)Nc2ccc(S(=O)(=O)N(C)c3ccccc3)cc2)c1 | 20µM* | -5 | ? | -14% | ?
CCCCCCOC1(c2ccccc2)OC(=O)c2ccccc21 (stereo unspecified) | 6% | -10 | -3% | -11% | 2%
CN(C1CCCCC1)S(=O)(=O)c1ccc(NC(=O)c2ccc(Br)o2)cc1 | ? | -27 | ? | -28% | 0%
COc1ccc(CNc2nc(-c3cccc(C#N)c3)nc3ccccc23)c(OC)c1 | ? | / | 16% | / | /
CC(C)(C)Cc1nnc(NC(=O)CN2C(=O)c3ccccc3C2=O)s1 | 22µM* | / | / | / | /
COc1cccc(Nc2ccc(C(=O)O)cc2[N+](=O)[O-])c1 | -9% | -6 | -6% | 28µM* | -3%
CCN(CC)c1ccc(NC(=O)/C=C\c2ccccc2Cl)cc1 | -9% | -81* | -10% | -11% | 2%
CCCC(=O)Nc1ccc(Nc2ccccc2)cc1 | ? | ? | 2% | 16µM* | -3%
C=CSc1sc(Cl)c(N(CC)CC)c1[N+](=O)[O-] | 16µM* | / | 7%[46 µM] | / | /
CC(C)c1nc2ccc(C(=O)NCCCN3CCN(c4ccccc4F)CC3)cc2o1 | / | / | -8%[46 µM] | / | /
CC(=O)Oc1ccccc1C(=O)O | 6% | / | -6% | -18% | -4%
CCOC(=O)c1ccc(COC(=O)c2ccc3c(c2)-c2ccccc2C3=O)cc1 | -3% | 31 | 7% | -16% | 6%
CC(C)n1c(SCc2ccccc2F)nc2c1c(=O)n(C)c(=O)n2C | 4% | 18 | 1% | -8% | -7%
CC(=O)c1ccc(N2CCN(Cc3nc(Cc4ccccc4)no3)CC2)cc1 | 18µM* | / | / | / | /
Cc1[nH]nc(Nc2ccccc2)c1[N+](=O)[O-] | -3% | 44 | 15% | -28% | -1%
N#Cc1ccc(CN2CCCC3(CCN(C(=O)c4cc(C(F)(F)F)cc(C(F)(F)F)c4)CC3)C2)cc1 | 2% | / | / | -12% | -2%
O=C(O)CCc1nc(-c2ccccc2)c(-c2ccccc2)o1 | -2%[13.5 µM] | / | ? | ? | 0%[11.4 µM]
O=C(Nc1cc(Cl)ccc1O)c1cc2n(n1)C(C(F)(F)F)CC(c1ccc3c(c1)OCO3)N2 (stereo unspecified) | -8% | -84* | ? | -9% | -1%
Cc1ccc(Cn2nnc3c(=O)n(Cc4cccc(C)c4)cnc32)cc1 | 6% | ? | -9% | 5µM* | -6%
Cc1ccc(-n2nc(C)c3c(C)cc(=O)n(CC(=O)Nc4ccc(Br)cc4F)c32)cc1 | / | / | 19%[46 µM] | / | /
Cc1cnc(CN(C)Cc2c(C(=O)N3CCc4ccccc4C3)nc3ccc(Cl)cn23)[nH]1 | 18µM* | / | / | / | /
COc1ccc(CNC(=O)C2CCN(S(=O)(=O)c3cn(C)cn3)CC2)cc1 | / | / | 7%[46 µM] | / | /
